A short description of test [1]: anti-His antibody binders, primary screen, artefact control for SMM control protein annotation, biochemical, small-molecule microarray, 635 nm fluorescence (AID 1128).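 Further: score merges feature fluorescence with signal-to-noise for each printed compound spot.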 As to conditions: anti-His Alexa647 antibody binding, higher = more signal.
For test [2], the system named is Human papillomavirus type 1a E7 protein (residues 1-88). Briefly: HPV1a E7 small-molecule binders, primary screen, biochemical, small-molecule microarray, residues 1-88, 635 nm (AID 1129). As to conditions: small-molecule microarray binding, fluorescence 635 nm; higher = more signal.
The target of test [3] is Focal adhesion kinase 1 (Homo sapiens) (UniProt Q05397). The test is described as follows: small-molecule microarray binders of FAK, primary screen, biochemical, 635/667 nm fluorescence, BSA, DTT (AID 1130).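 Further: composite of spot emission at 667 nm and signal to noise over triplicate slides.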 Conditions: PTK2 binding, 635 nm fluorescence, higher = more signal.
Chain of Focal adhesion kinase 1 (Homo sapiens) (Q05397 whole entry, looked up): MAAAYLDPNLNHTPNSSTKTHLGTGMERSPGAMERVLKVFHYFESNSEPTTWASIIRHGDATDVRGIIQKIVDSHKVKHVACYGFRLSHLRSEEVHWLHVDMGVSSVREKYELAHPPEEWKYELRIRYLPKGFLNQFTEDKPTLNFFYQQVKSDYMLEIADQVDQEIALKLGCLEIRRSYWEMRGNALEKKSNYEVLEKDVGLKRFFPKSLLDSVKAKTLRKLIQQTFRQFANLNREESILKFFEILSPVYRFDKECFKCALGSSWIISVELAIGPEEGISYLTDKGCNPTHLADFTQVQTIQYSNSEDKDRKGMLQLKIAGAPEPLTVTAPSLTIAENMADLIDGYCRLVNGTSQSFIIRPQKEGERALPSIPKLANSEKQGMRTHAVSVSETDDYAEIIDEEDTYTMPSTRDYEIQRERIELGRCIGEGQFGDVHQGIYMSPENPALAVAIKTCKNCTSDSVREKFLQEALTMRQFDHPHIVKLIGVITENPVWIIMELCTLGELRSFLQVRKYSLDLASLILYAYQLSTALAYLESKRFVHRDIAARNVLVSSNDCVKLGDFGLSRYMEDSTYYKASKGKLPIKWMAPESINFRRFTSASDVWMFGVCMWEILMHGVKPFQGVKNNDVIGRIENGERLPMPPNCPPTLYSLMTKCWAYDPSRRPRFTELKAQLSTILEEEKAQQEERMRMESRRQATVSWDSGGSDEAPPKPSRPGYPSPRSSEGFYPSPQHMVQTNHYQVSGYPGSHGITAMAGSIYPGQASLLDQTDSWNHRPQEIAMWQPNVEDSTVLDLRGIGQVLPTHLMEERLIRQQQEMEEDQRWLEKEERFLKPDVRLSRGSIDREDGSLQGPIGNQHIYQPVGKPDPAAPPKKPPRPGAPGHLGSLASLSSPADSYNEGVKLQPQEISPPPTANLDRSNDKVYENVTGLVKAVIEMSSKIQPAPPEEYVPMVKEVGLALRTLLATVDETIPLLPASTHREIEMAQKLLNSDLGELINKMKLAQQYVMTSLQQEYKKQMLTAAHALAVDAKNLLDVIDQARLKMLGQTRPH
Test [4] relates to Fibrinogen (Alexa647-labelled). The test is described as follows: fibrinogen binders on compound microarrays, profiling panel, artefact control for SMM control-protein annotation, biochemical, small-molecule microarray, 635/667 nm fluorescence (AID 1131).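 Further: z-score merges 667 nm fluorescence with per-spot signal-to-noise over triplicate slides.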 Conditions: fibrinogen-A647 binding fluorescence, higher = more signal.
For test [5], the target named is Follistatin (Homo sapiens) (UniProt P19883). The test is described as follows: follistatin binders on small-molecule microarrays, primary screen, biochemical, small-molecule microarray, 635/667 nm fluorescence (AID 1132). As to conditions: FST binding, 635 nm fluorescence, higher = more signal.
Chain of Follistatin (Homo sapiens) (P19883 whole entry, looked up): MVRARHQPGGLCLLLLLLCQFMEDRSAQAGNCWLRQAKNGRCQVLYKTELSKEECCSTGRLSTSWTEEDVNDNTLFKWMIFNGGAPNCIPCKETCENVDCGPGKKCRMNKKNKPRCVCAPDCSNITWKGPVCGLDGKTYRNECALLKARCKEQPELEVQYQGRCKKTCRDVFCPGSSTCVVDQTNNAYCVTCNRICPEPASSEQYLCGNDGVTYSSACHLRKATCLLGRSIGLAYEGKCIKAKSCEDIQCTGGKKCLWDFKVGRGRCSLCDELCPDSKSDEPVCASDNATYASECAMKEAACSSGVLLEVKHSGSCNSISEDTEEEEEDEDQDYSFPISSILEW
Test [6] deals with Fibroblast growth factor 2 (Homo sapiens) (UniProt P09038). Briefly: FGF2 binders on small-molecule microarrays, primary screen, biochemical, small-molecule microarray, 635/667 nm fluorescence (AID 1133). As to conditions: small-molecule microarray binding, FGF2, fluorescence 635/667; higher = more signal.
Chain of Fibroblast growth factor 2 (Homo sapiens) (P09038 whole entry, looked up): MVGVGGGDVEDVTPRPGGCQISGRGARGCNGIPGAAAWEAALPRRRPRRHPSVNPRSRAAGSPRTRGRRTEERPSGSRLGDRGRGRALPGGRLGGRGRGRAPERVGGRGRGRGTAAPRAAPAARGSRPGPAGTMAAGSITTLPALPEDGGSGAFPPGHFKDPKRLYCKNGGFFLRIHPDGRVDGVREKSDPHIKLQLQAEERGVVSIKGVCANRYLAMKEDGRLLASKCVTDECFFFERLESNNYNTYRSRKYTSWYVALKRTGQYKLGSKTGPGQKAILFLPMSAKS
The nature of test [7]: mitochondrial membrane potential change in A549 cells, profiling panel, cell-based, JC-1 fluorescence, basal, 24 h, 100 nL (AID 1138).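 Further: A549 lung adenocarcinoma cells under basal conditions with no added stimulus; test concentration not given here.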 As to conditions: higher = more signal.
Test [8] relates to Lefty1. Briefly: Lefty1 binders on small-molecule microarrays, primary screen, biochemical, small-molecule microarray, 635/667 nm fluorescence (AID 1139). Conditions: small-molecule microarray binding, fluorescence 635/667; higher = more signal.
Test [9] concerns wheat germ agglutinin (Triticum aestivum), Alexa647-labelled. Briefly: wheat germ agglutinin binders on compound microarrays, profiling panel, artefact control for SMM control-protein annotation, biochemical, small-molecule microarray, 635/667 nm fluorescence (AID 1140).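 Further: score merges 667 nm feature emission with signal to noise over triplicate slides.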 Conditions: WGA-A647 binding, 635 nm fluorescence, higher = more signal.
Test [10] concerns the target Luciferin 4-monooxygenase (Photinus pyralis) (UniProt P08659). Briefly: firefly luciferase enzyme inhibitors, primary screen, biochemical, luminescence, purified enzyme, 2006 set (AID 1141).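 Further: cell-free assay with purified firefly luciferase at 100 ng per well in PBS; test concentration not given here.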 Conditions: SteadyGlo luminescence, 30 min, higher = more signal, called active from +8 up or from −8 down.
The test system of test [11] is Wnt5a (protein binding on small-molecule microarray). The test is described as follows: Wnt5a binders on small-molecule microarray, primary screen, biophysical, 635/667 nm fluorescence (AID 1142).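 Further: fluorescence read at 667 nm with signal to noise per printed feature.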 Conditions: 635 nm fluorescence, higher = more signal.
Test [12] is described as follows: cell viability in Huh7 cells, primary screen, cytotoxicity control for HCV replication inhibitor project, CellTiter-Glo luminescence, basal, 48 h (AID 1143).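 Further: Huh7 hepatoma cells carrying a hepatitis C replication reporter with no stimulus; test concentration not given here.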 Conditions: Huh7 HCV replicon, higher = more signal, called active from +8 up or from −8 down.
Test [13] can be described thus: P. aeruginosa biofilm formation inhibitors, primary screen, PAO1 strain, BacTiter-Glo luminescence, LB-PBS (AID 1144). Conditions: 12 h, higher = more signal.
The nature of test [14]: CREB reporter modulators without forskolin, primary screen, cell-based, PC12, CRE-LacZ reporter, unstimulated (AID 1145). Conditions: no forskolin, luminescence, 4.5 h, higher = more signal, called active from +8 up or from −8 down.
The nature of test [15]: CREB reporter modulators under forskolin, primary screen, cell-based, PC12, CRE-LacZ reporter, forskolin-stimulated (AID 1146).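 Further: PC12 cells with 6xCRE LacZ reporter stimulated by forskolin 10 µM; beta-galactosidase reporter signal reflecting CREB driven transcription.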 As to conditions: luminescence, 4.5 h, higher = more signal, called active from +8 up or from −8 down.
Test [16] has as its target Streptavidin (Streptomyces avidinii) (UniProt P22629). The test is described as follows: streptavidin binders on small-molecule microarray, primary screen, artefact control for SMM compound annotation, biophysical, 635/667 nm fluorescence (AID 1147).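 Further: signal reflects streptavidin binding to arrayed compounds as a control protein.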 Conditions: streptavidin binding, higher = more signal.
The nature of test [17]: small-molecule binders of probe aInhba, primary screen, biochemical, small-molecule microarray, 635/667 nm fluorescence (AID 1148).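 Further: score merges 667nm spot fluorescence with signal-to-noise for antibody binding to printed compounds.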 As to conditions: higher = more signal.
Test [18] addresses Torsin-1A (Homo sapiens) (UniProt O14656). Briefly: torsin A binders from cell lysate, primary screen, small-molecule microarray, wild-type, 635/667 nm (AID 1149). As to conditions: COS7 hTOR1A-WT lysate, 635 nm fluorescence, higher = more signal.
The target is the same in test [19]. Briefly: small-molecule binders of mutant TOR1A in lysate, primary screen, cell lysate, small-molecule microarray, COS7 lysate, 635/667 nm fluorescence (AID 1150).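 Further: score pools 667 nm emission and signal to noise measuring lysate protein binding.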 Conditions: COS7 hTOR1A mutant lysate, 635 nm fluorescence, higher = more signal.
Test [20] deals with Sonic hedgehog protein (Shh). The test is described as follows: small-molecule binders of Shh protein, primary screen, biochemical, small-molecule microarray, 635/667 nm fluorescence (AID 1151).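 Further: Shh protein binding to compounds spotted on small-molecule microarray slides; score combines spot fluorescence intensity with signal-to-noise across triplicate slides.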 As to conditions: small-molecule microarray binding, 635 nm fluorescence; higher = more signal.

Structures are written as SMILES. Active and inactive are the calls of the source. Unless noted, how the calls were made is not given here.

Chain of Torsin-1A (Homo sapiens) (O14656 whole entry, looked up): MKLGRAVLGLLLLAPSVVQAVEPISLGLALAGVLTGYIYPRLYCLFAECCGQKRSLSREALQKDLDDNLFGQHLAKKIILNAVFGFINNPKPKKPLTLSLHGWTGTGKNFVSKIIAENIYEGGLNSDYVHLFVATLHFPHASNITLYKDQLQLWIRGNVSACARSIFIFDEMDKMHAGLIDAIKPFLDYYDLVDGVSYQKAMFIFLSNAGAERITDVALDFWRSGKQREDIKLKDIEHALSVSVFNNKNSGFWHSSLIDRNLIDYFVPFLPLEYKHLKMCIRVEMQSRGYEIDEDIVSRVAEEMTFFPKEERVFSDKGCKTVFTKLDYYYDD
Chain of Streptavidin (Streptomyces avidinii) (P22629 whole entry, looked up): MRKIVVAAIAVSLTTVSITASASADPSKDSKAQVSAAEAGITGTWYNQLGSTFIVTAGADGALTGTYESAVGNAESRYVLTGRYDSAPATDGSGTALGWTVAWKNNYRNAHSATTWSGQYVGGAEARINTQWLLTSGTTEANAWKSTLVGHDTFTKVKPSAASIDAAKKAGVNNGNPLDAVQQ
Chain of Luciferin 4-monooxygenase (Photinus pyralis) (P08659 whole entry, looked up): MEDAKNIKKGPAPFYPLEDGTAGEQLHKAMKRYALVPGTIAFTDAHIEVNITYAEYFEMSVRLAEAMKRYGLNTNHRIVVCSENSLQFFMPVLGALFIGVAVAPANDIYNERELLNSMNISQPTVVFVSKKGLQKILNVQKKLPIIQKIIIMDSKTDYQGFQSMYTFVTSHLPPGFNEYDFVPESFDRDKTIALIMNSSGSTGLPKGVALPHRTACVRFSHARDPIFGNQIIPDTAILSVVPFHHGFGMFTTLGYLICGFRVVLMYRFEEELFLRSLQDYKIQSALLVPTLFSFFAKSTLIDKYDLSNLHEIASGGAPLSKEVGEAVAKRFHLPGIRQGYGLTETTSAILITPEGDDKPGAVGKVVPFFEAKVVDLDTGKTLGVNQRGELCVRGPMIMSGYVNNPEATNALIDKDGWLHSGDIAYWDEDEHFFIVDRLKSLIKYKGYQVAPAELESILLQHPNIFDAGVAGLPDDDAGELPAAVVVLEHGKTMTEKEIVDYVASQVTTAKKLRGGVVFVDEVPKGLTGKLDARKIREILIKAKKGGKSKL

With `CCCCCN1CC=CC23O[C@@H]4C=CCOC(=O)[C@@H]4[C@H]2C(=O)N(CCCCCO)[C@@H]3C1=O` (stereo not given in full), the composite z-score in test [1] was 0.584; in test [2], -0.465; in test [3], 0.0875; in test [4] it was -1.87; in test [5] it was -0.232; in test [6] it was -0.486. In addition, the composite z-score is 0.604 in test [8]; 0.0764 in test [9]; -0.659 in test [11]; -0.735 in [16]; -0.213 in [17]; 0.459 in test [18]. Also, the composite z-score is 2.16 in test [19] and 0.32 in [20]. In addition, the z-score in test [7] was -0.465; in test [10], 0.517 (inactive); in test [12], -0.211 (inactive); in [13], -1.51 (inactive); in test [14] it was -1.45 (inactive); in test [15], -0.151 (inactive).

Consider `CC(=O)n1cc(C(O)C2C=CC3C(=O)N(c4ccccc4)C(=O)C3N2Nc2ccccc2F)c2ccccc21` (stereo not given), for which the composite z-score in test [1] was 1.01; in [2], 0.726; in test [3], 0.251; in [4], 1.02; in test [5], -1.04; in test [6] it was -0.89. The composite z-score is -0.274 in test [8]; 0.0832 in test [9]; -0.296 in test [11]; 0.0289 in test [16]; -0.157 in test [17]; -0.561 in test [18]. For the same molecule, the composite z-score was 0.495 in test [19] and -0.813 in test [20]. In addition, the z-score in test [7] is -1.16; in test [10], 1.34 (inactive); in test [12], -3.27 (inactive); in test [13] it was -1.69 (inactive); in test [14], -0.172 (inactive); in test [15], 0.499 (inactive).

Consider `[N-]=[N+]=NCc1ccccc1C[C@]1(C(=O)O)COC(c2ccc(OCCCO)cc2)=N1`, for which the composite z-score in [1] is -0.615; in test [2], -1.13; in [3] it was -0.217; in test [4], -2.49; in [5] it was -0.21; in test [6], -0.855. Further, the composite z-score in [8] was -0.212; in test [9] it was -0.0491; in test [11] it was -0.333; in [16], -0.878; in [17] it was -0.13; in test [18], 0.861. Also, the composite z-score in test [19] was 0.0486; in [20] it was -1.03. The z-score was -0.103 in test [7]; -0.536 (inactive) in [10]; 0.432 (inactive) in [12]; 0.475 (inactive) in [13]; -0.426 (inactive) in test [14]; -0.916 (inactive) in [15].

As for `CC(C)C[C@H]1NC(=O)[C@H](Cc2ccccc2)NC(=O)[C@@]23C(=O)N[C@@H](Cc4ccccc4)C2[C@H](C)[C@@]2(C)O[C@H]2C3/C=C/C/C=C\CNC1=O` (stereo not given in full), the composite z-score was determined as 0.701 in test [1]; 0.475 in test [2]; 0.899 in test [3]; 0.315 in test [4]; 0.927 in [5]; 1.01 in test [6]. The composite z-score is 0.376 in test [8]; 0.658 in test [9]; 0.116 in test [11]; 0.494 in test [16]; -0.0552 in test [17]; 0.471 in test [18]. Further, the composite z-score in [19] was 0.855; in test [20], 0.889. For the same molecule, the z-score in test [7] was -0.000177; in [10], -0.179 (inactive); in test [12], -1.29 (inactive); in test [13], 0.338 (inactive); in [14] it was 0.67 (inactive); in test [15], 0.105 (inactive).
